This is a sample that favours compounds with a hit; in the whole collection about 12% have one here.
Sfp inh – inhibitors of Bacillus subtilis Sfp phosphopantetheinyl transferase | hit rate 3.5% among 310,000 | Potency, µM, without a hit: largest response in the series, negative = inhibition, hits mostly inhibitors | AID 1490 | Biochemical Sfp PPTase activity, qHTS;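 note: the enzyme is Sfp with the accession as filed and its product quenches rhodamine fluorescence; 0% = enzyme reaction without inhibitor and -100% = no enzyme wells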
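With Hepes-Na pH 7.6 buffer containing 10 mM MgCl2, Sfp (15 nM) modified BHQ-2-YbbR (12.5 uM) using rhodamine-CoA (5 uM). Two reads 30 minutes apart at 525/598 nm yielded each well's rate.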
HP1b binding inh – HP1-beta chromodomain-methylated histone interaction inhibition; P83916; AlphaScreen HP1-beta / biotin-H3K9me3 peptide binding; Potency, µM (top dose mostly 114 µM), for the others: at the highest dose activity change, negative = inhibition, usual class: inhibitors; hit rate 0.56% among 390,000; AID 540317; note: nearly all actives have a fitted effect of over 70% in size
Target sequence (P83916 whole entry, looked up): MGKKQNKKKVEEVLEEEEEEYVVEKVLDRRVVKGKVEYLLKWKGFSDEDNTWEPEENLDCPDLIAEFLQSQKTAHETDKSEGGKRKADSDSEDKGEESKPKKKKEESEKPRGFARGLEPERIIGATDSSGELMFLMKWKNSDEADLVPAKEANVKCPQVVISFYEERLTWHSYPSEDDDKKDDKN
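Compound inhibition of the preformed complex between 50 nM HP1-beta and 50 nM biotinylated H3K9me3 peptide was read by AlphaScreen. Buffer was PBS pH 7.4 with 0.01% Tween-20. Incubations ran 30 min at room temperature, with 10 ug/mL donor/acceptor beads.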
G9a inh – blocks human histone lysine methyltransferase G9a | Q96KQ7 | Potency, µM (top dose mostly 102 µM), for the others: at the top dose activity, negative = inhibition, actives largely listed as inhibitors | AID 504332 | hit rate 8.8% among 350,000 | G9a H3K9 monomethylation, AlphaScreen, 2 h; note: % is set by controls: 0 for no effect and ±100 for the full control effect; nearly all actives have a fitted effect of over 75% in size
Target sequence (Q96KQ7 913-1193 limits assumed): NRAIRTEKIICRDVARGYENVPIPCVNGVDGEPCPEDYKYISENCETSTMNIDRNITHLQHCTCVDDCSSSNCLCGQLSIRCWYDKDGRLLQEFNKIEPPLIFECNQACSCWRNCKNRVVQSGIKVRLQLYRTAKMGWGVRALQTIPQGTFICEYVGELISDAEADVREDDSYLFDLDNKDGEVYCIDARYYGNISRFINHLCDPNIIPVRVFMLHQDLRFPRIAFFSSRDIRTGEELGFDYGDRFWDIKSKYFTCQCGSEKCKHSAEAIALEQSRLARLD
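Enzyme 20 nM + cpd, 15 min RT; add b-H3K9 pep 500 nM / SAM 20 uM; 2 h RT; anti-H3K9me1 Ab 0.5 ug/mL + SA donor / anti-rabbit acceptor beads 20 ug/mL each, 10 min; AlphaScreen read.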
JMJD2A Tudor – inhibitors of human JMJD2A Tudor domain; O75164; AlphaScreen JMJD2A-Tudor / H3K4me3 peptide binding; Potency, µM (series often up to 114 µM), for inactives: at the highest dose activity change, negative = inhibition, actives largely listed as inhibitors; hit rate 4.4% among 390,000; AID 504339; note: % is set by controls: 0 for no effect and ±100 for the full control effect; nearly all actives have a fitted effect of over 50% in size
BAZ2B inh – blocks human BAZ2B; AlphaScreen BAZ2B-H3K14Ac peptide displacement; hit rate 4.4% among 360,000; Q9UIF8; Potency, µM (top dose mostly 114 µM), for the others: top-dose activity change, negative = inhibition, actives largely listed as inhibitors; note: % is set by controls: 0 for no effect and ±100 for the full control effect; nearly all actives have a fitted effect of over 60% in size
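AlphaScreen displacement of biotin-H3(5-23)K14Ac peptide (50 nM final) from BAZ2B (50 nM final) in PBS pH 7.4, 0.01% Tween-20; complex preformed 30 min RT, then compounds (top 110 uM) 30 min RT, beads 20 min dark.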
Numbers without * were called inactive; ? = inconclusive; . = no result given; ! = not confirmed by another sample; [ ] = dose if it differs, or a comment. Calls come from the whole dose curve; as a rule, active = well fitted curve in the direction sought with a large enough effect; inconclusive = small, poorly fitted or top-dose-only effect, or another doubt; inactive = no such curve, though single readings can be large; an effect the other way counts as inactive or inconclusive. Potency is the fitted concentration of half-maximal effect.

SMILES	Sfp inh	HP1b binding inh	G9a inh	JMJD2A Tudor	BAZ2B inh
NC(=O)OC[C@@H]1[C@H](NC(=O)/C(=N/OCC(=O)O)c2csc(N)n2)C(=O)N1S(=O)(=O)O	?	.	2.3%[12.7 µM]	.	.
CC1=C(C)/C(=N\OS(=O)(=O)c2ccccc2)C=CC1=O	39.8µM*	?	15.8µM*	56.2µM*	39.8µM*
Cc1nc2c(c(=O)[nH]1)CSCC2	-8.6%	.	.	.	.
Cc1ccc(-c2csc3nc(C)n(-n4cccc4)c(=O)c23)o1	56.2µM*	47.5%	?	0.0%	.
CCN(CC)S(=O)(=O)c1ccc2c(c1)N(CC(=O)NCc1ccccc1)C(=O)C1CCCCN21 (centres undefined)	.	30.2%	16.8%[59 µM]	-1.7%	-2.8%
Cc1ccc(NNC2CC(=O)N(c3cccc(Cl)c3)C2=O)cc1 (centres undefined)	-2.6%	34.8%	10µM*	-32.9%	?
COc1ccc(NC(=O)c2cccc3c(=O)c4c([nH]c23)CCCC4)cc1	.	37.9%	-24.6%[59 µM]	-2.3%	-14.6%
O=[N+]([O-])c1ccc(S(=O)(=O)N2CCN(C3CCN(Cc4ccccc4)CC3)CC2)cc1	-44.8%	50.1µM*	31.6µM*	1.78µM*	28.2µM*
CC1=NN(c2ccc(Br)cc2)C(=O)/C1=C/c1cccs1	-3.7%	-52.9%	7.08µM*	?	4.47µM*
COC(=O)c1ccc2c(=O)n(CCCCCC(=O)N3CCN(c4ccccc4)CC3)c(=O)[nH]c2c1	-8.1%	-24.6%	-7.3%	56.2µM*	2.6%
CCN1CCCC1Cn1c(-c2ccccc2)nc2c(NCCOC)nc(C)nc21 (centres undefined)	24.0%	.	.	.	.
Cc1cccc(-[n+]2c(C)cc(C)c3c(=O)[nH]c(=O)[nH]c32)c1	2.4%	22.5%	50.1µM*	-1.3%	2.2%
CCOC(=O)C1CCCN(C(=O)c2ccc3c(c2)N(Cc2ccccc2)C(=O)c2ccccc2S3(=O)=O)C1 (centres undefined)	.	43.7%	4.5%[59 µM]	-10.8%	?
Cc1c(-n2c(O)c(C3=c4ccccc4=NC3=O)sc2=S)c(=O)n(-c2ccccc2)n1C	?	-11.6%	44.7µM*	-6.2%	-31.4%
O=C1NC(=Nc2ccc(O)cc2)S/C1=C/c1ccco1	-1.2%	-15.1%	?	-28.2%	-12.8%
Cc1ccc(NC2c3ccccc3C(=O)N2c2cccnc2)cc1 (centres undefined)	18.1%	-7.3%	-5.7%	-14.8%	-17.6%
CCOC(=O)COc1c(Cl)cc(C2NC(=S)NC(c3ccccc3)=C2C(C)=O)cc1OC (centres undefined)	-4.6%	14.1%	-9.4%[59 µM]	-35.3%	-25.1%
Cc1ccc(NC(=O)CCNC(=O)c2ccco2)cc1	-11.4%	23.3%	14.6%	-10.8%	-4.9%
COc1ccc(C2CC(c3ccccc3)=NN2c2ccc(S(N)(=O)=O)cc2)cc1OC (centres undefined)	89.1µM*	62.5%	.	17.4%	15.1%
CCOC(=O)N1CCN(C(=O)COC(=O)c2ccccc2NCCO)CC1	.	6.7%	50.1µM*	2.8%	35.8%
Cn1c(N)c(C(=O)CSc2nnc3n2CCCCC3)c(=O)n(C)c1=O	.	35.1%	.	-13.0%	.
COc1ccc2cc(C(C)CO)ccc2c1 (centres undefined)	17.1%	.	-10.2%[2.33 µM]	.	.
Cc1cc(=O)c2c(o1)C(=O)c1occc1C2=O	.	-23.2%	.	44.7µM*	.
COCCN(C(=O)CSc1n[nH]c(-c2ccccc2)n1)c1c(N)n(Cc2ccccc2)c(=O)[nH]c1=O	.	3.1%	?	-16.6%	11.6%
O=C(NCc1ccco1)c1ccc([N+](=O)[O-])o1	-26.6%	?	44.7µM*	56.2µM*	44.7µM*
SMILES	Sfp inh	HP1b binding inh	G9a inh	JMJD2A Tudor	BAZ2B inh
Cc1ccc(CNS(=O)(=O)c2ccc(CN3C(=O)c4cccnc4C3=O)cc2)o1	-15.4%	22.0%	-5.9%[0.0925 µM]	-10.6%	79.4µM*
O=C/C(=C\Nc1ccc(Cl)cn1)c1nc2ccccc2o1	?	6.6%	?	12.6µM*	-8.5%
CCOC(=O)C1C(c2ccc(O)c(OC)c2)NC(=O)NC1(O)C(F)(F)F (centres undefined)	0.3%	25.5%	.	-12.6%	?
COc1ccc(-c2cc(C(F)(F)F)n3nc(C(=O)Nc4sc5c(c4C(=O)OC(C)C)CCC(C)C5)cc3n2)cc1 (centres undefined)	.	36.2%	-21.6%[59 µM]	1.6%	3.4%
COc1ccccc1-c1nnc2n1N=C(c1c(OC)cccc1OC)CS2	-4.0%	.	.	-22.8%	.
Cc1ccc(-c2csc(NC(=O)Cc3ccc(F)cc3)n2)o1	12.6µM*	?	10µM*	-32.3%	-32.8%
COc1ccc(Nc2nc3c(C)cccn3c(=O)c2C=O)cc1	8.2%	19.9%	73.2%	-0.7%	2.4%
Cn1nnc(C(O)CN2CCOCC2)n1 (centres undefined)	0.4%	36.1%	79.4µM*	2.9%	-6.6%
Cc1ccc(S(=O)(=O)n2nc(-c3ccccc3)nc2NCc2ccc(Cl)cc2)cc1	.	14.2%	8.0%[59 µM]	12.0%	0.3%
O=C(/C=C/c1ccco1)NCc1ccc2c(c1)OCO2	?	15.9%	20µM*	-9.7%	-13.1%
CC(=O)Nc1ccc(S(=O)(=O)NC2=C(N3CCN(c4ccc(F)cc4)CC3)C(=O)c3ccccc3C2=O)cc1	-13.1%	25.1µM*	2.82µM*	22.4µM*	22.4µM*
CCC1(C)Cc2c(sc3nc(SC)n(-c4ccc(C)cc4)c(=O)c23)CO1 (centres undefined)	.	2.6%	-3.7%[59 µM]	-18.3%	-0.3%
O=C1CC(Nc2ccc(N3CCOCC3)cc2)C(=O)N1c1ccccc1 (centres undefined)	?	15.3%	?	-19.8%	-8.3%
CCCCCCS(=O)[C@H]1CS(=O)(=O)C[C@@H]1S(=O)CCCCCC (some centres undefined)	-2.3%	45.1%	8.91µM*	-7.5%	-4.2%
COc1ccc(-n2c(CNC(=O)COc3ccc(Cl)cc3)n[nH]c2=S)cc1	8.3%	-5.9%	2.51µM*	12.6µM*	-6.4%
CC(=O)Nc1sc(N/N=C\c2ccco2)nc1-c1cccs1	17.8µM*	14.1µM*	5.62µM*	?	?
O=C(O)CCC(=O)OC[C@@H](NC(=O)C(Cl)Cl)C(O)c1ccc([N+](=O)[O-])cc1 (some centres undefined)	12.7%	.	-32.3%[2.33 µM]	.	.
Cc1ccc(NC(=O)CNCc2ccc(Cl)cc2Cl)cc1S(=O)(=O)N(C)C	79.4µM*	35.5µM*	10µM*	20µM*	25.1µM*
CC1(C)CC(NC(=O)c2ccccc2)CC(C)(C)N1	10.2%	4.5%	15.0%	7.5%	13.5%
CN1CCNC(=O)C1CC(=O)NCCc1ccccc1F (centres undefined)	17.3%	35.6%	7.7%[0.501 µM]	-19.6%	4.7%
Cn1nnc(NC(=S)NC(=O)c2cccc3ccccc23)n1	35.5µM*	-17.1%[57 µM]	7.94µM*	2.82µM*	-37.7%
CCOC(=O)c1c(C)n(-c2ccc(C)cc2)c2ccc(O)c(CN(C)C)c12	?	-8.1%	44.7µM*	?	?
Cc1cc(O)c(C(=O)Nc2cccc(Cl)c2)c(=O)n1C	15.0%	41.2%	50.1µM*	0.3%	-5.1%
O=S1(=O)CCC(NC(=S)N2CCCCC2)C1 (centres undefined)	8.9%	24.7%	11.5%[59 µM]	-10.7%	9.4%
COc1ccc(C2CC(c3ccccc3)=NN2c2ccc(Cl)c(C(=O)O)c2)cc1 (centres undefined)	56.2µM*	90.5%	.	30.5%	24.7%
N#Cc1nc(Nc2cc(F)cc(F)c2)nc(Nc2cc(F)cc(F)c2)n1	.	.	.	-17.8%	.
CC(=O)c1cccc(NC(=O)c2nc(-c3ccccc3)n(-c3cccc(Cl)c3)n2)c1	.	10.9%	-9.6%[59 µM]	-17.9%	-2.2%
